PubChem BioAssay AID1159580 (chemical genetic matrix, 2015)
Out of some 5,500 compounds screened, about 2,000 (36%) were called active. Roughly 18% stayed inconclusive and do not appear here. Cut-off read from the data, not from the text of the source: active = normalized growth mostly below about 0.91 (no sharp cut-off); inconclusive = no clear call, values can overlap the other calls; inactive = mostly above about 0.92. This is one part of the list.

Experiment: chemical genetic growth profiling, strain panel (AID 1159580);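 note: tested at 20 µM; growth read once vehicle control cultures reached saturation at 30 °C; 1 = growth at the plate median or of vehicle wells; lower values mean less growth of the strain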
Conditions: S. cerevisiae deletion strains, growth OD

Measured: normalized growth

C/C(=C\CO)CC[C@H](C)CCC[C@H](C)CCCC(C)C
active: locus YKL068W, hits give low values 1.09 [resistant] | locus YKL085W, strain MDH1 (second series), hits give low values 1.07 [resistant] | locus YKL085W, strain MDH1, hits give low values 1.07 [resistant] | locus YKR001C, strain vps1, hits give low values 1.19 [resistant] | locus YKR026C, strain gcn3, hits give low values 1.12 [resistant] | locus YKR091W, strain srl3, hits give low values 1.12 [resistant] | locus YLL001W, strain dnm1, hits give low values 1.13 [resistant] | locus YLL026W, hits give low values 1.14 [resistant] | locus YLL041C, strain sdh2, hits give low values 1.13 [resistant] | locus YLR027C, strain aat2, hits give low values 1.12 [resistant] | locus YLR102C, strain apc9, hits give low values 1.11 [resistant] | locus YLR221C, strain rsa3, hits give low values 1.15 [resistant] | locus YLR258W, strain gsy2, hits give low values 1.14 [resistant] | locus YLR262C, strain YPT6 (second series), hits give low values 1.17 [resistant] | locus YLR268W, strain sec22, hits give low values 1.15 [resistant] | locus YLR330W, strain CHS5, hits give low values 1.1 [resistant] | locus YLR370C, strain arc18, hits give low values 1.1 [resistant] | locus YML032C, strain rad52, hits give low values 1.15 [resistant] | locus YML120C, strain ndi1, hits give low values 1.13 [resistant] | locus YML124C, strain tub3, hits give low values 1.12 [resistant] | locus YMR058W, strain fet3, hits give low values 1.13 [resistant] | locus YMR078C, strain ctf18, hits give low values 1.15 [resistant] | locus YMR125W, strain sto1, hits give low values 1.13 [resistant] | locus YMR129W, hits give low values 1.14 [resistant] | locus YMR223W, strain ubp8, hits give low values 1.13 [resistant] | locus YMR231W, strain pep5, hits give low values 1.14 [resistant] | locus YMR263W, strain SAP30, hits give low values 1.12 [resistant] | locus YNL071W, strain lat1, hits give low values 1.13 [resistant] | locus YNL153C, strain GIM3, hits give low values 1.13 [resistant] | locus YNL209W, strain ssb2, hits give low values 1.12 [resistant] | locus YNL248C, strain rpa49, hits give low values 1.13 [resistant] | locus YNL250W, strain rad50, hits give low values 1.13 [resistant] | locus YNL271C, strain bni1, hits give low values 1.12 [resistant] | locus YNL298W, strain CLA4, hits give low values 1.14 [resistant] | locus YNL307C, strain MCK1, hits give low values 1.14 [resistant] | locus YNR049C, strain mso1, hits give low values 1.11 [resistant] | locus YNR052C, strain pop2, hits give low values 1.14 [resistant] | locus YOL147C, strain pex11, hits give low values 1.12 [resistant] | locus YOR001W, strain rrp6, hits give low values 1.15 [resistant] | locus YOR070C, strain gyp1, hits give low values 1.08 [resistant] | locus YOR083W, strain WHI5, hits give low values 1.14 [resistant] | locus YOR106W, strain vam3, hits give low values 1.15 [resistant] | locus YOR136W, strain idh2, hits give low values 1.15 [resistant] | locus YOR144C, strain elg1, hits give low values 1.13 [resistant] | locus YOR184W, strain ser1, hits give low values 1.15 [resistant] | locus YOR265W, strain rbl2, hits give low values 1.14 [resistant] | locus YOR290C, strain snf2, hits give low values 1.13 [resistant] | locus YOR316C, strain cot1, hits give low values 1.13 [resistant] | locus YPL078C, strain atp4, hits give low values 1.12 [resistant] | locus YPL106C, strain sse1, hits give low values 1.15 [resistant] | locus YPL240C, strain hsp82, hits give low values 1.12 [resistant] | locus YPR141C, strain kar3, hits give low values 1.12 [resistant] | locus YPR163C, strain tif3, hits give low values 1.13 [resistant] | locus YPR167C, strain met16, hits give low values 1.09 [resistant] | strain wtn01, hits give low values 1.12 [resistant]
inactive: locus YJR066W, strain TOR1, hits give low values 0.98 | locus YJR075W, strain HOC1, hits give low values 1.12 | locus YKL009W, strain mrt4, hits give low values 1.09 | locus YKL160W, strain elf1, hits give low values 0.984 | locus YKL190W, strain CNB1, hits give low values 1.05 | locus YLR039C, strain RIC1, hits give low values 1.16 | locus YLR058C, strain SHM2, hits give low values 1.09 | locus YLR113W, strain HOG1, hits give low values 0.959 | locus YLR262C, strain YPT6, hits give low values 1.16 | locus YLR320W, strain mms22, hits give low values 0.988 | locus YLR342W, strain FKS1 (second series), hits give low values 1.1 | locus YLR342W, strain FKS1, hits give low values 1.09 | locus YLR357W, strain rsc2, hits give low values 1.1 | locus YLR371W, strain rom2, hits give low values 1.04 | locus YLR384C, strain iki3, hits give low values 0.978 | locus YLR418C, strain cdc73, hits give low values 1.12 | locus YML016C, strain PPZ1, hits give low values 1.05 | locus YMR205C, strain PFK2, hits give low values 1.08 | locus YMR307W, strain GAS1, hits give low values 1.1 | locus YNL067W, strain RPL9B, hits give low values 1.08 | locus YNL183C, strain NPR1, hits give low values 0.967 | locus YNL233W, strain BNI4, hits give low values 1.07 | locus YNL322C, strain KRE1 (second series), hits give low values 1.08 | locus YNL322C, strain KRE1, hits give low values 1.07 | locus YOL006C, strain TOP1, hits give low values 1.12 | locus YOL012C, strain htz1 1.59 | locus YOR061W, strain CKA2, hits give low values 1.1 | locus YOR069W, strain VPS5, hits give low values 1.05 | locus YOR080W, strain dia2, hits give low values 0.982 | locus YOR231W, strain MKK1, hits give low values 0.984 | locus YOR270C, strain vph1, hits give low values 1.16 | locus YPL051W, strain arl3, hits give low values 1.05 | locus YPL055C, strain LGE1, hits give low values 1.05 | locus YPL256C, strain CLN2, hits give low values 0.961 | locus YPR119W, strain clb2, hits give low values 1.06
